Molecules are shown by their SMILES. The campaign covered roughly 52,000 compounds. About 4,300 (8.3%) were called active. Many of the other results were omitted from the sample, so actives are more common in it than they were. Unmarked numbers belong to inactive results. Rule as the data show it: active = survival mostly below about 52% (no sharp cut-off); inactive = mostly above about 56%.

The assay concerns DeltatarO mutant. The assay can be described thus: growth inhibition of S. aureus wild type versus tarO mutant, primary screen, teichoic acid synthesis inhibitors, RN4220, OD600 (AID 463173). Conditions: OD600, 18 h, active compounds read low, screened at 18.75 µg/mL (by protocol).
With `CC(=O)N1C(=O)/C(=C2\SC(=S)N(C(C)C(=O)O)C2=O)c2ccccc21` (stereo unspecified), the survival is 112%. As to `Cc1n[nH]c(C)c1S(=O)(=O)N(CC(=O)NC(C)c1ccccc1)c1ccc(C(C)C)cc1` (stereo unspecified), the survival was 54% (active).

As for `COc1ccc(C(=O)COC(=O)c2cc(-c3ccccc3)nc3c(C)cccc23)cc1`, the survival was 64%.

As to `O=C(O)/C=C/C(=O)Nc1ccc(-c2nc3ccccc3o2)cc1`, the survival was 74%. Under `COC(=O)c1cnn2c(C(F)(F)F)cc(-c3ccccc3)nc12` stands 68%; under `COc1ccc(OC)c(-n2c(=O)[nH]c3cc(C(=O)NCCc4ccc(OC)c(OC)c4)ccc3c2=O)c1`, 76%. With `COc1ccc(S(=O)(=O)c2cc3cc(C(C)(C)C)cc(O)c3oc2=O)cc1` the figure was 26% (active); with `O=C1[C@@H]2CSC(c3ccc(C(F)(F)F)cc3)N2C(=O)N1c1ccccc1` (stereo partly specified), 81%. For the compound `CCOC(=O)c1c(NC(=O)COc2ccc(C)cc2C(C)(C)C)sc2c1CCC(C)C2` (stereo unspecified), the survival is 55%.

Take `CC1CCN(C(=O)Cn2c(=O)oc3cc(S(=O)(=O)N4CCCCC4)ccc32)CC1`: the survival was 86%. On to `O=C(NCc1ccccc1Cl)c1ccc2c(c1)N(Cc1ccccc1)C(=O)c1ccccc1S2`, for which the survival is 144%.

In the case of `O=C(Nc1cccc(-c2nc3cc(Cl)ccc3o2)c1)c1cc([N+](=O)[O-])ccc1N1CCOCC1`, the survival was 40% (active). Turning to `CCc1ccc(O)c(C(=O)c2cnc3cc(-c4ccc(C)cc4)nn3c2)c1`, the survival is 89%. With `CCOc1ccc(NC2=NCCC(=O)N2Cc2cccs2)cc1` the figure was 83%; with `COc1cccc(C2C=C(c3ccccc3)Nc3c(C(=O)Nc4ccccc4)cnn32)c1OC` (stereo unspecified), 13% (active). As for `O=C(Nc1ccc2nc(-c3ccccc3)[nH]c2c1)c1ccco1`, the survival is 1% (active). With `Cc1ccc(NC(=O)Cn2cc(S(=O)(=O)c3ccccc3)c(=O)c3cc4c(cc32)OCO4)cc1` the figure was 97%; with `Cc1ccc(NS(=O)(=O)c2ccc3[nH]c4c(c3c2)CCCCCC4)cc1`, 84%. With `O=C1c2ccccc2C(=O)C1(O)N1CCOCC1` the figure was 85%. Under `c1ccc(Oc2ccc(N=NN3CCCCC3)cc2)cc1` stands 74%; under `O=C(NC(CO)C(=O)O)c1ccncc1` (stereo unspecified), 94%. In the case of `N#CC(C#N)=Cc1cn(CCCOc2ccccc2Cl)c2ccccc12`, the survival is 76%. Under `CCc1ccc(OCC(=O)Nc2cc3oc4ccccc4c3cc2OC)cc1` stands 47% (active); under `CCOCCCNC(=O)C(c1ccc(OC)cc1)N(Cc1ccc2c(c1)OCO2)C(=O)c1ccccc1O` (stereo unspecified), 62%; under `CCOc1ccc(NC(=O)CSc2nc3nc(C)c(Cc4ccccc4)c(C)n3n2)cc1`, 89%. Under `CCOc1cccc(NC(=O)c2ccc(F)c(S(=O)(=O)N(CC)c3cccc(C)c3)c2)c1` stands 86%; under `CCOc1ccccc1NC(=O)c1sc(-n2nc(C)c(CCC(C)C)c2C)nc1C`, 69%; under `COc1ccc(CNC(=O)C(=O)NCC(c2ccco2)S(=O)(=O)c2ccc(C)cc2)cc1` (stereo unspecified), 124%.

In the case of `COc1ccc(-c2noc(CC(=O)Nc3ccc(Br)cc3C)n2)cc1`, the survival is 59%. Under `COc1cc(OC)c(NC(=O)CSC2=Nc3ccccc3N=C(c3ccc(F)cc3)C2)cc1Cl` stands 65%. With `CCCC(CCC)C(=O)Nc1ccc(NC(=O)c2ccco2)cc1` the figure was 98%; with `COC(=O)c1ccccc1NC(=O)Nc1cccc(OCc2cc(=O)n3cccc(C)c3n2)c1`, 134%. With `CCCCn1c(C)nc2ccccc21` the figure was 104%. In the case of `CS(=O)(=O)N1CCc2cc(C(=O)Nc3ccc(S(N)(=O)=O)cc3)ccc21`, the survival was 48%. Consider `N#Cc1c(-n2ncnc2-c2ccccc2Cl)sc2c1CCCCC2`, for which the survival was 26% (active). As for `O=C(NCCCc1ccccc1)C1CCN(C(=O)N2CCOc3ccc(Cl)cc32)CC1`, the survival is 46% (active).

Take `COc1ccc(-c2noc(CN3CCN(c4cccc(Cl)c4)CC3)n2)cc1`: the survival was 13% (active). For the compound `COc1cccc(CNC(=O)CCn2nc(C)c3c(C)n(-c4ccccc4)nc3c2=O)c1`, the survival is 83%.

As to `COc1ccccc1-c1nc(SCC(=O)NCc2ccc(C)cc2)c2c(=O)n(C)c(=O)n(C)c2n1`, the survival was 69%. With `COc1cccc(C(=O)Nc2nc(-c3ccc(Br)cc3)ns2)c1` the figure was 65%; with `O=C(NC(=O)c1cccc(F)c1)Nc1ccc(-c2cc(C(F)(F)F)nn2-c2ccccc2)cc1`, 157%. `Cc1ccc(N(C(=O)c2ccco2)C(C(=O)NC2CCCC2)c2ccc(N(C)C)cc2)c(C)c1` (stereo unspecified): the survival is 93%. Under `Cc1cc(C)c(NC(=O)Cn2ccn(-c3cccc(Cl)c3)c(=O)c2=O)c(C)c1` stands 57%.

For the compound `O=C(Cn1c(-c2cccs2)cc2cc(F)ccc21)NCCCN1CCN(c2ccccc2F)CC1`, the survival was 67%.

`CN(Cc1ccccc1)C(=O)CSc1nc(-c2ccc(F)cc2)cc(C(F)(F)F)n1`: the survival was 31% (active). Take `CCOc1ccc(CCNS(=O)(=O)c2c(C)nc3scc(C)n3c2=O)cc1OCC`: the survival was 83%. For the compound `CCOC(=O)c1cnc2ccc(OC)cc2c1Nc1cccc(C(C)=O)c1`, the survival is 9% (active).

With `CC(=O)N1CCc2cc(CNS(=O)(=O)c3ccc(Cl)s3)ccc21`, the survival was 70%. With `NC(=O)CSc1nnc(COc2cccc3ccccc23)o1` the figure was 89%. Under `CCS(=O)(=O)N1CCc2cc(C(=O)Nc3cc([N+](=O)[O-])ccc3C)ccc21` stands 40% (active); under `CCC(CC)c1nc2ccccc2c(=O)[nH]1`, 98%; under `CCOc1cc(C(=O)Nc2ccc3nc(N4CCN(C)CC4)cc(C)c3c2)cc(OCC)c1OCC`, 137%. Under `Cc1cccc(-n2c(SCC(N)=O)nc3ccccc3c2=O)c1` stands 90%.

`COc1ccc(CNCC#N)cc1OC`: the survival was 77%. For the compound `COc1cc(NC(=O)c2c(C)nn(-c3ccc(F)cc3)c2-n2cccc2)cc(OC)c1`, the survival is 78%.

Regarding `Cc1ccc(C)c(OCCSc2nc3ccccc3n2CC(=O)N2CCOCC2)c1`, the survival was 55%.

Turning to `Cc1ccc(Cn2ccnc2SCC(=O)Nc2nnc(C)s2)cc1`, the survival is 55%. In the case of `CCc1ccc(NC(=O)c2ccc(F)c(S(=O)(=O)NC3CCCCCC3)c2)cc1`, the survival is -2% (active). With `CCC(Sc1nc2nccnc2c(=O)n1Cc1ccc(F)cc1)C(=O)NC1CCCCC1` (stereo unspecified) the figure was 42% (active); with `O=C(c1ccc(Cl)cc1)C1CCN(C(=O)N2CCOCC2)CC1`, 66%; with `O=C(CSc1nc2ccccc2n1Cc1ccc(F)c(Cl)c1)N1CCN(c2ccc(F)cc2)CC1`, 61%.

The values are drawn from PubChem BioAssay AID463173 (ICCB-Longwood Screening Facility, Harvard Medical School, 2010).
